This is an account of results in paper PMC7862700, “An all-to-all approach to the identification of sequence-specific readers for epigenetic DNA modifications on cytosine”.

Chain of ETV6 (P41212 whole entry): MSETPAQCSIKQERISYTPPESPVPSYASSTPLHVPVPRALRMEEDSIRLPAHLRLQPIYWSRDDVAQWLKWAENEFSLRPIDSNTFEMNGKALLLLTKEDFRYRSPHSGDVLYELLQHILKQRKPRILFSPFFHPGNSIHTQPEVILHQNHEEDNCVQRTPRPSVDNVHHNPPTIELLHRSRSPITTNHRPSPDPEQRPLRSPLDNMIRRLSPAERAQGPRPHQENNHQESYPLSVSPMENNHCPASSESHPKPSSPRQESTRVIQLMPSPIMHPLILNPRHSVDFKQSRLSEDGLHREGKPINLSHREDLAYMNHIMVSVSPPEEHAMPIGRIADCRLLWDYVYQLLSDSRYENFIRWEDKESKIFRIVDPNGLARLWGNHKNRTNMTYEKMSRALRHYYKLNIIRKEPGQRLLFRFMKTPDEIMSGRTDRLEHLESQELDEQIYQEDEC

The target in the first assay is T1, ELF5 (Homo sapiens, UniProt Q9UKW6-2 1-255).
T1 sequence: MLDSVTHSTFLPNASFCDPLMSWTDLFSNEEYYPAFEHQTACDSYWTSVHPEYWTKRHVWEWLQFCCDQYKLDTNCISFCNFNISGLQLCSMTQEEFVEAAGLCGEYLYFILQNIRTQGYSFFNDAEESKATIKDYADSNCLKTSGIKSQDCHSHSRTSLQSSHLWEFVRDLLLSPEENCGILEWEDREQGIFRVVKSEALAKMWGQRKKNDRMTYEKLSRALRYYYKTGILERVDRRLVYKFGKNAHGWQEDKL
The assay is described as follows: DAPPL (digital affinity profiling via proximity ligation, sequencing); 10 mM Tris-HCl pH 7.5, 50 mM NaCl, 1 mM DTT, 4% glycerol, room temperature, 30 min; GST-TFs on glutathione beads, 16-mer random dsDNA library, 0.1% formaldehyde crosslink after washing; high values mean tight binding. The conditions noted are these: protein: recombinant; tags: N-terminal GST; dsDNA, one strand shown. Put shortly:
(§1)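 Sequencing on an Illumina NextSeq500 followed washing, crosslinking with 0.1% formaldehyde, proximity ligation (BsaI/T4 ligase, 1 h, 37 °C) and PCR amplification of pools that had been incubated for 30 min at room temperature with 200 nmole of a random double-stranded 16-mer DNA library in Tris/NaCl/DTT/glycerol buffer. Each pool held DNA-barcoded human transcription factors, expressed in yeast as GST fusions and captured on glutathione beads, plus a tag-only sample. Binding signal is a hexamer's read frequency for a factor divided by its frequency in the tag-only sample.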
Take CACTAC: the binding signal was 1.26 fold enrichment (6-mer frequency, TF over GST control).
On to CAATGC, for which the binding signal is 1.13 fold enrichment (6-mer frequency, TF over GST control).
In the case of ATGCGG, the binding signal is 1.21 fold enrichment (6-mer frequency, TF over GST control).
For CGCCGC, the binding signal was 1.08 fold enrichment (6-mer frequency, TF over GST control).
Turning to ATGTGC, the binding signal is 1.09 fold enrichment (6-mer frequency, TF over GST control).
On the same count and under the same terms, the result for CCGCCA reads 1.47 fold enrichment (6-mer frequency, TF over GST control); that for ATTCCC, 1.5 fold enrichment (6-mer frequency, TF over GST control); that for CTCGCG, 1.42 fold enrichment (6-mer frequency, TF over GST control).
The same measure, in the same setting: the result for GTTTTC reads 1.31 fold enrichment (6-mer frequency, TF over GST control); that for TTGTCC, 1.39 fold enrichment (6-mer frequency, TF over GST control).
Same read-out and setting: the result for CCCCGG reads 1.3 fold enrichment (6-mer frequency, TF over GST control).
For CCGCAA, the binding signal was 1.39 fold enrichment (6-mer frequency, TF over GST control).
With TTAAGT, the binding signal was 1.12 fold enrichment (6-mer frequency, TF over GST control).
On the same count and under the same terms, the result for TGTTTG reads 1.29 fold enrichment (6-mer frequency, TF over GST control); that for TATCGC, 1.19 fold enrichment (6-mer frequency, TF over GST control).
Turning to TCAAGG, the binding signal was 1.14 fold enrichment (6-mer frequency, TF over GST control).
On the same count and under the same terms, the result for GAAACA reads 1.39 fold enrichment (6-mer frequency, TF over GST control).
Consider GAATTG, for which the binding signal was 1.13 fold enrichment (6-mer frequency, TF over GST control).
As for CTGTTG, the binding signal was 1.09 fold enrichment (6-mer frequency, TF over GST control).
Same read-out and setting: the result for TCTACG reads 1.35 fold enrichment (6-mer frequency, TF over GST control); that for GGGCTT, 1.16 fold enrichment (6-mer frequency, TF over GST control).
Regarding CCCTCC, the binding signal was 1.34 fold enrichment (6-mer frequency, TF over GST control).
For TAAGCT, the binding signal is 1.04 fold enrichment (6-mer frequency, TF over GST control).
For ACCTCG, the binding signal is 1.06 fold enrichment (6-mer frequency, TF over GST control).
Turning to TCCACC, the binding signal was 1.19 fold enrichment (6-mer frequency, TF over GST control).
On to CGCTGC, for which the binding signal is 1.07 fold enrichment (6-mer frequency, TF over GST control).
For CATATC, the binding signal is 1.32 fold enrichment (6-mer frequency, TF over GST control).
Regarding CAAGTA, the binding signal is 1.06 fold enrichment (6-mer frequency, TF over GST control).
With AATATT, the binding signal is 1.38 fold enrichment (6-mer frequency, TF over GST control).
With CCCCGA, the binding signal was 1.13 fold enrichment (6-mer frequency, TF over GST control).
On the same count and under the same terms, the result for TTGCTG reads 1.14 fold enrichment (6-mer frequency, TF over GST control); that for TTGATT, 1.16 fold enrichment (6-mer frequency, TF over GST control); that for TTTGGG, 1.26 fold enrichment (6-mer frequency, TF over GST control).
Take TGATGA: the binding signal was 1.21 fold enrichment (6-mer frequency, TF over GST control).
For the sequence ATATGG, the binding signal is 1.27 fold enrichment (6-mer frequency, TF over GST control).
GTTCCC: the binding signal is 1.48 fold enrichment (6-mer frequency, TF over GST control).
On the same count and under the same terms, the result for GTTTTG reads 1.13 fold enrichment (6-mer frequency, TF over GST control); that for TACAAA, 1.13 fold enrichment (6-mer frequency, TF over GST control); that for TGCAAA, 1.05 fold enrichment (6-mer frequency, TF over GST control).
Turning to CCACTC, the binding signal was 1.19 fold enrichment (6-mer frequency, TF over GST control).

The target in a further assay is T2, ETV3 (Homo sapiens, UniProt P41162-2 1-143).
T2 sequence: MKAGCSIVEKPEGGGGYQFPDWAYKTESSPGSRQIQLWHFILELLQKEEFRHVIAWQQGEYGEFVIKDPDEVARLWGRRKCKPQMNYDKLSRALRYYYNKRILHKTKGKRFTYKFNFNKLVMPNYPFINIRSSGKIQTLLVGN
The description is as above. The settings on record: protein: recombinant; tags: N-terminal GST; dsDNA, one strand shown. Put shortly: as §1
With CACTAC, the binding signal was 1.26 fold enrichment (6-mer frequency, TF over GST control).
Regarding CAATGC, the binding signal is 1.2 fold enrichment (6-mer frequency, TF over GST control).
Regarding ATGCGG, the binding signal is 1.45 fold enrichment (6-mer frequency, TF over GST control).
CGCCGC: the binding signal was 1.09 fold enrichment (6-mer frequency, TF over GST control).
Turning to ATGTGC, the binding signal was 1.15 fold enrichment (6-mer frequency, TF over GST control).
On to CCGCCA, for which the binding signal is 1.43 fold enrichment (6-mer frequency, TF over GST control).
ATTCCC: the binding signal was 1.51 fold enrichment (6-mer frequency, TF over GST control).
For the sequence CTCGCG, the binding signal is 1.42 fold enrichment (6-mer frequency, TF over GST control).
As for GTTTTC, the binding signal is 1.29 fold enrichment (6-mer frequency, TF over GST control).
As for TTGTCC, the binding signal is 1.36 fold enrichment (6-mer frequency, TF over GST control).
For CCCCGG, the binding signal is 1.43 fold enrichment (6-mer frequency, TF over GST control).
Same read-out and setting: the result for CCGCAA reads 1.3 fold enrichment (6-mer frequency, TF over GST control); that for TTAAGT, 1.12 fold enrichment (6-mer frequency, TF over GST control); that for TGTTTG, 1.35 fold enrichment (6-mer frequency, TF over GST control).
With TATCGC, the binding signal was 1.13 fold enrichment (6-mer frequency, TF over GST control).
Still for that read-out and setting: the result for TCAAGG reads 1.12 fold enrichment (6-mer frequency, TF over GST control).
With GAAACA, the binding signal was 1.37 fold enrichment (6-mer frequency, TF over GST control).
For GAATTG, the binding signal was 1.03 fold enrichment (6-mer frequency, TF over GST control).
The same measure, in the same setting: the result for CTGTTG reads 1.21 fold enrichment (6-mer frequency, TF over GST control).
As for TCTACG, the binding signal is 1.32 fold enrichment (6-mer frequency, TF over GST control).
For GGGCTT, the binding signal was 1.19 fold enrichment (6-mer frequency, TF over GST control).
As for CCCTCC, the binding signal was 1.39 fold enrichment (6-mer frequency, TF over GST control).
Take TAAGCT: the binding signal is 1.2 fold enrichment (6-mer frequency, TF over GST control).
Take ACCTCG: the binding signal is 1.1 fold enrichment (6-mer frequency, TF over GST control).
TCCACC: the binding signal is 1.29 fold enrichment (6-mer frequency, TF over GST control).
On to CGCTGC, for which the binding signal was 1.13 fold enrichment (6-mer frequency, TF over GST control).
In the case of CATATC, the binding signal was 1.32 fold enrichment (6-mer frequency, TF over GST control).
With CAAGTA, the binding signal is 1.11 fold enrichment (6-mer frequency, TF over GST control).
In the case of AATATT, the binding signal was 1.37 fold enrichment (6-mer frequency, TF over GST control).
As to CCCCGA, the binding signal is 1.05 fold enrichment (6-mer frequency, TF over GST control).
In the case of TTGCTG, the binding signal was 1.23 fold enrichment (6-mer frequency, TF over GST control).
For the sequence TTGATT, the binding signal is 1.3 fold enrichment (6-mer frequency, TF over GST control).
As to TTTGGG, the binding signal is 1.32 fold enrichment (6-mer frequency, TF over GST control).
On the same count and under the same terms, the result for TGATGA reads 1.33 fold enrichment (6-mer frequency, TF over GST control); that for ATATGG, 1.35 fold enrichment (6-mer frequency, TF over GST control).
As to GTTCCC, the binding signal was 1.31 fold enrichment (6-mer frequency, TF over GST control).
The same measure, in the same setting: the result for GTTTTG reads 1.13 fold enrichment (6-mer frequency, TF over GST control); that for TACAAA, 1.08 fold enrichment (6-mer frequency, TF over GST control).
Consider TGCAAA, for which the binding signal is 1.06 fold enrichment (6-mer frequency, TF over GST control).
Same read-out and setting: the result for CCACTC reads 1.14 fold enrichment (6-mer frequency, TF over GST control).

The next assay addresses ETV6 (Homo sapiens, UniProt P41212 1-452). The description is as above. The settings on record: protein: recombinant; tags: N-terminal GST; dsDNA, one strand shown. Put shortly: as §1
In the case of CACTAC, the binding signal is 1.24 fold enrichment (6-mer frequency, TF over GST control).
Consider CAATGC, for which the binding signal is 1.24 fold enrichment (6-mer frequency, TF over GST control).
Same read-out and setting: the result for ATGCGG reads 1.26 fold enrichment (6-mer frequency, TF over GST control).
On to CGCCGC, for which the binding signal was 1.21 fold enrichment (6-mer frequency, TF over GST control).
As for ATGTGC, the binding signal was 1.1 fold enrichment (6-mer frequency, TF over GST control).
For CCGCCA, the binding signal is 1.26 fold enrichment (6-mer frequency, TF over GST control).
On to ATTCCC, for which the binding signal is 1.38 fold enrichment (6-mer frequency, TF over GST control).
Same read-out and setting: the result for CTCGCG reads 1.36 fold enrichment (6-mer frequency, TF over GST control).
With GTTTTC, the binding signal was 1.23 fold enrichment (6-mer frequency, TF over GST control).
Take TTGTCC: the binding signal is 1.32 fold enrichment (6-mer frequency, TF over GST control).
On the same count and under the same terms, the result for CCCCGG reads 1.21 fold enrichment (6-mer frequency, TF over GST control).
Consider CCGCAA, for which the binding signal was 1.33 fold enrichment (6-mer frequency, TF over GST control).
Turning to TTAAGT, the binding signal was 1.19 fold enrichment (6-mer frequency, TF over GST control).
Consider TGTTTG, for which the binding signal was 1.41 fold enrichment (6-mer frequency, TF over GST control).
Regarding TATCGC, the binding signal is 1.08 fold enrichment (6-mer frequency, TF over GST control).
In the case of TCAAGG, the binding signal is 1.14 fold enrichment (6-mer frequency, TF over GST control).
Consider GAAACA, for which the binding signal was 1.45 fold enrichment (6-mer frequency, TF over GST control).
Take GAATTG: the binding signal was 1.06 fold enrichment (6-mer frequency, TF over GST control).
On the same count and under the same terms, the result for CTGTTG reads 1.08 fold enrichment (6-mer frequency, TF over GST control); that for TCTACG, 1.2 fold enrichment (6-mer frequency, TF over GST control).
In the case of GGGCTT, the binding signal was 1.2 fold enrichment (6-mer frequency, TF over GST control).
Regarding CCCTCC, the binding signal is 1.4 fold enrichment (6-mer frequency, TF over GST control).
As to TAAGCT, the binding signal was 1.15 fold enrichment (6-mer frequency, TF over GST control).
As for ACCTCG, the binding signal is 1.09 fold enrichment (6-mer frequency, TF over GST control).
With TCCACC, the binding signal is 1.26 fold enrichment (6-mer frequency, TF over GST control).
On to CGCTGC, for which the binding signal is 1.18 fold enrichment (6-mer frequency, TF over GST control).
On the same count and under the same terms, the result for CATATC reads 1.26 fold enrichment (6-mer frequency, TF over GST control); that for CAAGTA, 1.14 fold enrichment (6-mer frequency, TF over GST control); that for AATATT, 1.46 fold enrichment (6-mer frequency, TF over GST control).
CCCCGA: the binding signal was 1.11 fold enrichment (6-mer frequency, TF over GST control).
Consider TTGCTG, for which the binding signal is 1.13 fold enrichment (6-mer frequency, TF over GST control).
Turning to TTGATT, the binding signal is 1.18 fold enrichment (6-mer frequency, TF over GST control).
On to TTTGGG, for which the binding signal was 1.3 fold enrichment (6-mer frequency, TF over GST control).
As to TGATGA, the binding signal is 1.34 fold enrichment (6-mer frequency, TF over GST control).
Regarding ATATGG, the binding signal was 1.34 fold enrichment (6-mer frequency, TF over GST control).
For the sequence GTTCCC, the binding signal is 1.28 fold enrichment (6-mer frequency, TF over GST control).
Still for that read-out and setting: the result for GTTTTG reads 1.15 fold enrichment (6-mer frequency, TF over GST control).
As for TACAAA, the binding signal was 1.16 fold enrichment (6-mer frequency, TF over GST control).
For TGCAAA, the binding signal is 1.06 fold enrichment (6-mer frequency, TF over GST control).
CCACTC: the binding signal is 1.13 fold enrichment (6-mer frequency, TF over GST control).
